Experimental data as given in PubChem BioAssay (Tox21).
Some compounds were tested as several samples or in several runs, with calls that do not always agree. Active and inactive are the calls of the source. Entries that show only a call come without a potency. Calls follow the shape of the dose curve; as a rule, active = well fitted activation curve with a large enough effect in the repeat runs; inconclusive = weak or mixed curves; inactive = flat fitted curve, though single readings scatter.

Test: A CellTox Green Cytotoxicity Assay to monitor cytotoxicity in HEK293 cells - 0 hour (AID 1224869); also: nearly all actives have a fitted effect of over 50% in size
Conditions: CellTox Green fluorescence; series mostly up to 76.8 µM; cytotoxicity: at the top concentration
Method in brief: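 Each value comes from one timepoint of a single continuous run in which HEK293 cells with CellTox Green were exposed to compound for up to 40 h at 37 C, dye fluorescence rising with cell death.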
Potency is read from the fitted curve at half-maximal effect.

Structure (SMILES)	Potency	cytotoxicity
O=C1N=C(O)CN1/N=C/c1ccc(-c2ccc([N+](=O)[O-])cc2)o1	inactive	
Nc1cc(-c2ccncc2)c[nH]c1=O	inactive	
CC(C)(N=C=O)c1cccc(C(C)(C)N=C=O)c1	inactive	
CCCCC/C=C\C/C=C\CCCCCCCC(=O)OC	inactive	
CCCCCCCCCCCCN	inactive	
Oc1ccc(OCc2ccccc2)cc1	inactive	
CC1Cc2ccccc2N1NC(=O)c1ccc(Cl)c(S(N)(=O)=O)c1 (configuration not stated)	inactive	
CC(C)NCC(O)COc1cccc2ccccc12 (configuration not stated)	inactive	
Cc1cc(O)cc(C)c1Cl	inactive	
Oc1c(Cl)cc(Cl)c(Cl)c1Cl	inactive	
Cc1cc(Cc2ccc(N)c(C)c2)ccc1N	inactive	
CCCCCCCCCC(=O)O	inactive	
COC(=O)c1ccccc1O	inactive	
CCOC(=O)/C=C\C(=O)OCC	inactive	
Oc1ccc2ccccc2c1	inactive	
CC1(C)O[C@@H]2C[C@H]3[C@@H]4C[C@H](F)C5=CC(=O)CC[C@]5(C)[C@H]4[C@@H](O)C[C@]3(C)[C@]2(C(=O)CO)O1		4.03% [at 35.3 µM] (inactive)
O=C(c1ccc(O)cc1)c1ccc(O)cc1O	inactive	
CCCCC(CC)COC(=O)CCCCCCCC(=O)OCC(CC)CCCC (configuration not stated)	54.9 µM (active) and inactive	
COC(=O)Nc1nc2ccc(Sc3ccccc3)cc2[nH]1	inactive	
CC1(C)CC(N=C=O)CC(C)(CN=C=O)C1 (configuration not stated)	inactive	
CCCCC(CC)COC(C)=O (configuration not stated)	inactive	
CC1COc2ccccc2N1C(=O)C(Cl)Cl (configuration not stated)	inactive	
